Test results as given in PMC11006913.
Where a chain is given by its changes, count along the chain named.

Columns and labels:
Assay in all cases: PBM; 200 nM protein, PBS
Details in all cases: dsDNA, one strand shown
NKX2-4 [1] = molecular target: T1, NKX2-4 (Homo sapiens, UniProt Q9H2Z4 175-261, P217L)
T1 sequence: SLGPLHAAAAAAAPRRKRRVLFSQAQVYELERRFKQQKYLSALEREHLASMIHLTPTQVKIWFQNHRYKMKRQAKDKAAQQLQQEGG

NKX2-4 [2] = molecular target: T2, NKX2-4 (Homo sapiens, UniProt Q9H2Z4 175-261, T231S)
T2 sequence: T1 sequence with L43P, T57S

NKX2-4 [3] = molecular target: T3, NKX2-4 (Homo sapiens, UniProt Q9H2Z4 175-261)
T3 sequence: T1 sequence with L43P

NKX2-4 [4] = molecular target: T4, NKX2-4 (Homo sapiens, UniProt Q9H2Z4 175-261, R246Q)
T4 sequence: T1 sequence with L43P, R72Q

Row | Sequence | binding signal (NKX2-4 [1]) | binding signal (NKX2-4 [2]) | binding signal (NKX2-4 [3]) | binding signal (NKX2-4 [4])
1 | GGCAGTCA | 10.1 upbm affinity estimate (log intensity, higher = more binding, comparable within an allelic series) | 10 upbm affinity estimate (log intensity, higher = more binding, comparable within an allelic series) | 9.98 upbm affinity estimate (log intensity, higher = more binding, comparable within an allelic series) | 10.1 upbm affinity estimate (log intensity, higher = more binding, comparable within an allelic series)
2 | AGAGTGAG | 11.5 upbm affinity estimate (log intensity, higher = more binding, comparable within an allelic series) | 11.6 upbm affinity estimate (log intensity, higher = more binding, comparable within an allelic series) | 11.4 upbm affinity estimate (log intensity, higher = more binding, comparable within an allelic series) | 11.6 upbm affinity estimate (log intensity, higher = more binding, comparable within an allelic series)
3 | CCCCGCCG | 9.51 upbm affinity estimate (log intensity, higher = more binding, comparable within an allelic series) | 9.45 upbm affinity estimate (log intensity, higher = more binding, comparable within an allelic series) | 9.54 upbm affinity estimate (log intensity, higher = more binding, comparable within an allelic series) | 9.57 upbm affinity estimate (log intensity, higher = more binding, comparable within an allelic series)
4 | CCGCTAGG | 9.61 upbm affinity estimate (log intensity, higher = more binding, comparable within an allelic series) | 9.55 upbm affinity estimate (log intensity, higher = more binding, comparable within an allelic series) | 9.61 upbm affinity estimate (log intensity, higher = more binding, comparable within an allelic series) | 9.6 upbm affinity estimate (log intensity, higher = more binding, comparable within an allelic series)
5 | CGGTTCCA | 9.98 upbm affinity estimate (log intensity, higher = more binding, comparable within an allelic series) | 9.95 upbm affinity estimate (log intensity, higher = more binding, comparable within an allelic series) | 9.92 upbm affinity estimate (log intensity, higher = more binding, comparable within an allelic series) | 10 upbm affinity estimate (log intensity, higher = more binding, comparable within an allelic series)
6 | CCAGTCAC | 9.45 upbm affinity estimate (log intensity, higher = more binding, comparable within an allelic series) | 9.51 upbm affinity estimate (log intensity, higher = more binding, comparable within an allelic series) | 9.45 upbm affinity estimate (log intensity, higher = more binding, comparable within an allelic series) | 9.44 upbm affinity estimate (log intensity, higher = more binding, comparable within an allelic series)
7 | ATGTCCGG | 9.39 upbm affinity estimate (log intensity, higher = more binding, comparable within an allelic series) | 9.43 upbm affinity estimate (log intensity, higher = more binding, comparable within an allelic series) | 9.4 upbm affinity estimate (log intensity, higher = more binding, comparable within an allelic series) | 9.49 upbm affinity estimate (log intensity, higher = more binding, comparable within an allelic series)
8 | CAAGCCAG | 9.67 upbm affinity estimate (log intensity, higher = more binding, comparable within an allelic series) | 9.62 upbm affinity estimate (log intensity, higher = more binding, comparable within an allelic series) | 9.56 upbm affinity estimate (log intensity, higher = more binding, comparable within an allelic series) | 9.73 upbm affinity estimate (log intensity, higher = more binding, comparable within an allelic series)
9 | GTGGCCAC | 10.2 upbm affinity estimate (log intensity, higher = more binding, comparable within an allelic series) | 10.2 upbm affinity estimate (log intensity, higher = more binding, comparable within an allelic series) | 10.2 upbm affinity estimate (log intensity, higher = more binding, comparable within an allelic series) | 10.3 upbm affinity estimate (log intensity, higher = more binding, comparable within an allelic series)
10 | CACGCACG | 9.72 upbm affinity estimate (log intensity, higher = more binding, comparable within an allelic series) | 9.75 upbm affinity estimate (log intensity, higher = more binding, comparable within an allelic series) | 9.72 upbm affinity estimate (log intensity, higher = more binding, comparable within an allelic series) | 9.75 upbm affinity estimate (log intensity, higher = more binding, comparable within an allelic series)
11 | ATTTAGTG | 11.4 upbm affinity estimate (log intensity, higher = more binding, comparable within an allelic series) | 11.6 upbm affinity estimate (log intensity, higher = more binding, comparable within an allelic series) | 11.4 upbm affinity estimate (log intensity, higher = more binding, comparable within an allelic series) | 11.5 upbm affinity estimate (log intensity, higher = more binding, comparable within an allelic series)
12 | GCACTCAA | 12.5 upbm affinity estimate (log intensity, higher = more binding, comparable within an allelic series) | 12.9 upbm affinity estimate (log intensity, higher = more binding, comparable within an allelic series) | 12.4 upbm affinity estimate (log intensity, higher = more binding, comparable within an allelic series) | 13 upbm affinity estimate (log intensity, higher = more binding, comparable within an allelic series)
13 | CACTTTGA | 11.7 upbm affinity estimate (log intensity, higher = more binding, comparable within an allelic series) | 12 upbm affinity estimate (log intensity, higher = more binding, comparable within an allelic series) | 11.6 upbm affinity estimate (log intensity, higher = more binding, comparable within an allelic series) | 12 upbm affinity estimate (log intensity, higher = more binding, comparable within an allelic series)
14 | ACCGCAAC | 9.55 upbm affinity estimate (log intensity, higher = more binding, comparable within an allelic series) | 9.45 upbm affinity estimate (log intensity, higher = more binding, comparable within an allelic series) | 9.49 upbm affinity estimate (log intensity, higher = more binding, comparable within an allelic series) | 9.62 upbm affinity estimate (log intensity, higher = more binding, comparable within an allelic series)
15 | ACGCAGTG | 9.7 upbm affinity estimate (log intensity, higher = more binding, comparable within an allelic series) | 9.67 upbm affinity estimate (log intensity, higher = more binding, comparable within an allelic series) | 9.6 upbm affinity estimate (log intensity, higher = more binding, comparable within an allelic series) | 9.5 upbm affinity estimate (log intensity, higher = more binding, comparable within an allelic series)
16 | TCATCGAA | 11.4 upbm affinity estimate (log intensity, higher = more binding, comparable within an allelic series) | 11.5 upbm affinity estimate (log intensity, higher = more binding, comparable within an allelic series) | 11.2 upbm affinity estimate (log intensity, higher = more binding, comparable within an allelic series) | 11.5 upbm affinity estimate (log intensity, higher = more binding, comparable within an allelic series)

Row | Sequence | binding signal (NKX2-4 [1]) | binding signal (NKX2-4 [2]) | binding signal (NKX2-4 [3]) | binding signal (NKX2-4 [4])
17 | ATCCGGCC | 9.77 upbm affinity estimate (log intensity, higher = more binding, comparable within an allelic series) | 9.8 upbm affinity estimate (log intensity, higher = more binding, comparable within an allelic series) | 9.79 upbm affinity estimate (log intensity, higher = more binding, comparable within an allelic series) | 9.9 upbm affinity estimate (log intensity, higher = more binding, comparable within an allelic series)
18 | GAACTGGC | 9.51 upbm affinity estimate (log intensity, higher = more binding, comparable within an allelic series) | 9.49 upbm affinity estimate (log intensity, higher = more binding, comparable within an allelic series) | 9.54 upbm affinity estimate (log intensity, higher = more binding, comparable within an allelic series) | 9.65 upbm affinity estimate (log intensity, higher = more binding, comparable within an allelic series)
19 | ATGAGTAC | 12.4 upbm affinity estimate (log intensity, higher = more binding, comparable within an allelic series) | 12.8 upbm affinity estimate (log intensity, higher = more binding, comparable within an allelic series) | 12.3 upbm affinity estimate (log intensity, higher = more binding, comparable within an allelic series) | 12.7 upbm affinity estimate (log intensity, higher = more binding, comparable within an allelic series)
20 | GCGCGACA | 9.99 upbm affinity estimate (log intensity, higher = more binding, comparable within an allelic series) | 10 upbm affinity estimate (log intensity, higher = more binding, comparable within an allelic series) | 10 upbm affinity estimate (log intensity, higher = more binding, comparable within an allelic series) | 10.1 upbm affinity estimate (log intensity, higher = more binding, comparable within an allelic series)
21 | AGGCAGCC | 9.69 upbm affinity estimate (log intensity, higher = more binding, comparable within an allelic series) | 9.68 upbm affinity estimate (log intensity, higher = more binding, comparable within an allelic series) | 9.68 upbm affinity estimate (log intensity, higher = more binding, comparable within an allelic series) | 9.7 upbm affinity estimate (log intensity, higher = more binding, comparable within an allelic series)
22 | ACCGTCTG | 9.6 upbm affinity estimate (log intensity, higher = more binding, comparable within an allelic series) | 9.59 upbm affinity estimate (log intensity, higher = more binding, comparable within an allelic series) | 9.56 upbm affinity estimate (log intensity, higher = more binding, comparable within an allelic series) | 9.61 upbm affinity estimate (log intensity, higher = more binding, comparable within an allelic series)
23 | ACATGCAG | 9.48 upbm affinity estimate (log intensity, higher = more binding, comparable within an allelic series) | 9.63 upbm affinity estimate (log intensity, higher = more binding, comparable within an allelic series) | 9.52 upbm affinity estimate (log intensity, higher = more binding, comparable within an allelic series) | 9.48 upbm affinity estimate (log intensity, higher = more binding, comparable within an allelic series)
24 | GCTATAGC | 9.92 upbm affinity estimate (log intensity, higher = more binding, comparable within an allelic series) | 9.98 upbm affinity estimate (log intensity, higher = more binding, comparable within an allelic series) | 9.84 upbm affinity estimate (log intensity, higher = more binding, comparable within an allelic series) | 9.91 upbm affinity estimate (log intensity, higher = more binding, comparable within an allelic series)
25 | AAAGTACT | 12.4 upbm affinity estimate (log intensity, higher = more binding, comparable within an allelic series) | 12.8 upbm affinity estimate (log intensity, higher = more binding, comparable within an allelic series) | 12.3 upbm affinity estimate (log intensity, higher = more binding, comparable within an allelic series) | 12.8 upbm affinity estimate (log intensity, higher = more binding, comparable within an allelic series)
26 | CCGGCTCA | 9.54 upbm affinity estimate (log intensity, higher = more binding, comparable within an allelic series) | 9.64 upbm affinity estimate (log intensity, higher = more binding, comparable within an allelic series) | 9.59 upbm affinity estimate (log intensity, higher = more binding, comparable within an allelic series) | 9.56 upbm affinity estimate (log intensity, higher = more binding, comparable within an allelic series)
27 | ACTCATAG | 11.7 upbm affinity estimate (log intensity, higher = more binding, comparable within an allelic series) | 11.8 upbm affinity estimate (log intensity, higher = more binding, comparable within an allelic series) | 11.6 upbm affinity estimate (log intensity, higher = more binding, comparable within an allelic series) | 11.9 upbm affinity estimate (log intensity, higher = more binding, comparable within an allelic series)
28 | CACTCGAG | 12.4 upbm affinity estimate (log intensity, higher = more binding, comparable within an allelic series) | 12.8 upbm affinity estimate (log intensity, higher = more binding, comparable within an allelic series) | 12.4 upbm affinity estimate (log intensity, higher = more binding, comparable within an allelic series) | 13 upbm affinity estimate (log intensity, higher = more binding, comparable within an allelic series)
29 | ACGGCGCC | 9.61 upbm affinity estimate (log intensity, higher = more binding, comparable within an allelic series) | 9.62 upbm affinity estimate (log intensity, higher = more binding, comparable within an allelic series) | 9.59 upbm affinity estimate (log intensity, higher = more binding, comparable within an allelic series) | 9.67 upbm affinity estimate (log intensity, higher = more binding, comparable within an allelic series)
30 | AACGCCAG | 9.74 upbm affinity estimate (log intensity, higher = more binding, comparable within an allelic series) | 9.82 upbm affinity estimate (log intensity, higher = more binding, comparable within an allelic series) | 9.78 upbm affinity estimate (log intensity, higher = more binding, comparable within an allelic series) | 9.89 upbm affinity estimate (log intensity, higher = more binding, comparable within an allelic series)
31 | ACCAACGG | 9.32 upbm affinity estimate (log intensity, higher = more binding, comparable within an allelic series) | 9.25 upbm affinity estimate (log intensity, higher = more binding, comparable within an allelic series) | 9.28 upbm affinity estimate (log intensity, higher = more binding, comparable within an allelic series) | 9.29 upbm affinity estimate (log intensity, higher = more binding, comparable within an allelic series)
